Measurements as given in PubChem BioAssay AID1159580 (chemical genetic matrix, 2015).
Out of some 5,500 compounds screened, about 2,000 (36%) were called active. About 18% were inconclusive and are not listed. No stated cut-off is given here; in the data, active means normalized growth mostly below about 0.91 (no sharp cut-off); inconclusive means no clear call, values can overlap the other calls; inactive means mostly above about 0.92. The list shows a part of the results.

Assay: chemical genetic growth profiling, strain panel (AID 1159580);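 further: tested at 20 µM; growth read once vehicle control cultures reached saturation at 30 °C; 1 = growth at the plate median or of vehicle wells; lower values mean less growth of the strain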
Details: S. cerevisiae deletion strains, growth OD

Measured: normalized growth

O=C(O)CCCCCCCC(O)C(O)CCCCCCO (stereo not given)
inactive: locus YHR030C, strain SLT2, active compounds read low 1.02 | locus YHR079C, strain IRE1, active compounds read low 1.01 | locus YJL095W, strain BCK1, active compounds read low 1 | locus YJR066W, strain TOR1, active compounds read low 0.935 | locus YLR113W, strain HOG1, active compounds read low 0.987 | locus YNL183C, strain NPR1, active compounds read low 0.954 | locus YOR231W, strain MKK1, active compounds read low 0.991 | locus YPL256C, strain CLN2, active compounds read low 1.01

Cn1cnc2c(NCc3ccccc3)nc(NCCO)nc21
inactive: locus YAL013W, strain DEP1, active compounds read low 0.989 | locus YAL040C, strain CLN3, active compounds read low 1.08 | locus YCL061C, strain MRC1 (second series), active compounds read low 0.99 | locus YDR150W, strain NUM1, active compounds read low 0.998 | locus YDR363W, strain ESC2, active compounds read low 1.01 | locus YER002W, strain NOP16, active compounds read low 1.05 | locus YGR078C, strain PAC10, active compounds read low 0.988 | locus YGR229C, strain SMI1, active compounds read low 0.991 | locus YJR075W, strain HOC1, active compounds read low 0.981 | locus YMR263W, strain SAP30, active compounds read low 0.984 | locus YMR307W, strain GAS1, active compounds read low 1 | locus YNL175C, strain NOP13, active compounds read low 1 | locus YNL197C, strain WHI3, active compounds read low 0.982 | locus YNL224C, strain SQS1, active compounds read low 1 | locus YNL322C, strain KRE1, active compounds read low 0.992 | locus YOR083W, strain WHI5 (second series), active compounds read low 0.988 | locus YPL055C, strain LGE1, active compounds read low 1
